# In ChEMBL document CHEMBL2218924, “A broad activity screen in support of a chemogenomic map for kinase signalling research and drug discovery” (Biochem J, 2013):
# Key:
# [1] = molecular target: PAS domain-containing serine/threonine-protein kinase (Homo sapiens) (UniProt Q96RG2); conditions: at 1 µM
# [2] = molecular target: Serine/threonine-protein kinase PAK 5 (Homo sapiens) (UniProt Q9P286); conditions: at 1 µM
# [3] = molecular target: Serine/threonine-protein kinase PAK 5 (Homo sapiens) (UniProt Q9P286); conditions: at 10 µM
# [4] = molecular target: Serine/threonine-protein kinase PAK 6 (Homo sapiens) (UniProt Q9NQU5); conditions: at 1 µM
# Sequence of Serine/threonine-protein kinase PAK 6 (Homo sapiens) (Q9NQU5 whole entry, looked up, the tested form may be a part): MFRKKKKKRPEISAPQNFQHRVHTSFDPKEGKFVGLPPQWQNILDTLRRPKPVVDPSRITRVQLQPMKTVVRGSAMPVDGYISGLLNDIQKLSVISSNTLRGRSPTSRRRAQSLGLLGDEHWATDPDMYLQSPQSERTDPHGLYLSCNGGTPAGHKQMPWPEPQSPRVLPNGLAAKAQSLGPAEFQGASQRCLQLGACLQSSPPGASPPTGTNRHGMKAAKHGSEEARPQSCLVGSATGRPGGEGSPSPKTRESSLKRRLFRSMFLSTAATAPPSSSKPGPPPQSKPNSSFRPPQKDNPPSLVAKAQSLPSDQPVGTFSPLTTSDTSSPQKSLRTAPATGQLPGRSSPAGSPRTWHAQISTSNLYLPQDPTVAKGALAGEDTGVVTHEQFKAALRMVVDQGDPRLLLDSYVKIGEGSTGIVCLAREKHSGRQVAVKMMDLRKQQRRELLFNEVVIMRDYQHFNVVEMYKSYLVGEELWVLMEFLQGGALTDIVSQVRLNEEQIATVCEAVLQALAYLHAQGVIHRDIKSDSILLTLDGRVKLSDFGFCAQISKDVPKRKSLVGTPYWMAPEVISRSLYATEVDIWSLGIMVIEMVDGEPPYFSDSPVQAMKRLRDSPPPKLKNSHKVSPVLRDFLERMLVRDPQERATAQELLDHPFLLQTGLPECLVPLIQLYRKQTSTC
# [5] = molecular target: Serine/threonine-protein kinase PAK 6 (Homo sapiens) (UniProt Q9NQU5); conditions: at 10 µM
# [6] = molecular target: PAS domain-containing serine/threonine-protein kinase (Homo sapiens) (UniProt Q96RG2); conditions: at 10 µM
# [7] = molecular target: Activated CDC42 kinase 1 (Homo sapiens) (UniProt Q07912); conditions: at 1 µM
# Sequence of Activated CDC42 kinase 1 (Homo sapiens) (Q07912 whole entry, looked up): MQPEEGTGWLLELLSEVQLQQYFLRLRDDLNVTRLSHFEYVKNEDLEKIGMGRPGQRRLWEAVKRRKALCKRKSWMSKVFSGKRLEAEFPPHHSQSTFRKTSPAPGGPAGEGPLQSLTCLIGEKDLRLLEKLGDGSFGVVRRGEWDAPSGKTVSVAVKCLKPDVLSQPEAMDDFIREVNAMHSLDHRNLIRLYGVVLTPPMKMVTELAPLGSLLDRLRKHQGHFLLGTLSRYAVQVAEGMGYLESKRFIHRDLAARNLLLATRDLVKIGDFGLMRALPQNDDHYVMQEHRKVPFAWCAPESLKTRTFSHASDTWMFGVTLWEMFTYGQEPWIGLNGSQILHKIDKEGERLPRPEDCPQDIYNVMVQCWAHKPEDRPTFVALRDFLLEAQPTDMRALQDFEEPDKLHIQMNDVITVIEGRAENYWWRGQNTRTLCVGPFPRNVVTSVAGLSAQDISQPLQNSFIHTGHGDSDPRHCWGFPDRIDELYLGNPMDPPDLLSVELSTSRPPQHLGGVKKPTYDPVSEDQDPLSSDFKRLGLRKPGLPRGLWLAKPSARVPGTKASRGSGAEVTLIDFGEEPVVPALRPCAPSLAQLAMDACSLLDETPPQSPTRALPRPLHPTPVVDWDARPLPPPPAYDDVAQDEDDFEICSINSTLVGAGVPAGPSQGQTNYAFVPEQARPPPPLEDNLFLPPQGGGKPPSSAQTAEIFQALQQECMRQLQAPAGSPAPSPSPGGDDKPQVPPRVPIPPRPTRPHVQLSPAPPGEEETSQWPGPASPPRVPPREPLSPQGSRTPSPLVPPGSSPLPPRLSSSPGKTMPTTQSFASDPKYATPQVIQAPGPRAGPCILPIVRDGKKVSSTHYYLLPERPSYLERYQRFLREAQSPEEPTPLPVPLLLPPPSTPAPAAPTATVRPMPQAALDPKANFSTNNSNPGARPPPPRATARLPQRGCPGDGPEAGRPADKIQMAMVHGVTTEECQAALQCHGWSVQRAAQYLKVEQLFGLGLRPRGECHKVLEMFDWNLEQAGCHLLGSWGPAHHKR
# [8] = molecular target: Activated CDC42 kinase 1 (Homo sapiens) (UniProt Q07912); conditions: at 10 µM
# [9] = molecular target: ALK tyrosine kinase receptor (Homo sapiens) (UniProt Q9UM73); conditions: at 1 µM
# Sequence of ALK tyrosine kinase receptor (Homo sapiens) (Q9UM73 19-1620 limits assumed): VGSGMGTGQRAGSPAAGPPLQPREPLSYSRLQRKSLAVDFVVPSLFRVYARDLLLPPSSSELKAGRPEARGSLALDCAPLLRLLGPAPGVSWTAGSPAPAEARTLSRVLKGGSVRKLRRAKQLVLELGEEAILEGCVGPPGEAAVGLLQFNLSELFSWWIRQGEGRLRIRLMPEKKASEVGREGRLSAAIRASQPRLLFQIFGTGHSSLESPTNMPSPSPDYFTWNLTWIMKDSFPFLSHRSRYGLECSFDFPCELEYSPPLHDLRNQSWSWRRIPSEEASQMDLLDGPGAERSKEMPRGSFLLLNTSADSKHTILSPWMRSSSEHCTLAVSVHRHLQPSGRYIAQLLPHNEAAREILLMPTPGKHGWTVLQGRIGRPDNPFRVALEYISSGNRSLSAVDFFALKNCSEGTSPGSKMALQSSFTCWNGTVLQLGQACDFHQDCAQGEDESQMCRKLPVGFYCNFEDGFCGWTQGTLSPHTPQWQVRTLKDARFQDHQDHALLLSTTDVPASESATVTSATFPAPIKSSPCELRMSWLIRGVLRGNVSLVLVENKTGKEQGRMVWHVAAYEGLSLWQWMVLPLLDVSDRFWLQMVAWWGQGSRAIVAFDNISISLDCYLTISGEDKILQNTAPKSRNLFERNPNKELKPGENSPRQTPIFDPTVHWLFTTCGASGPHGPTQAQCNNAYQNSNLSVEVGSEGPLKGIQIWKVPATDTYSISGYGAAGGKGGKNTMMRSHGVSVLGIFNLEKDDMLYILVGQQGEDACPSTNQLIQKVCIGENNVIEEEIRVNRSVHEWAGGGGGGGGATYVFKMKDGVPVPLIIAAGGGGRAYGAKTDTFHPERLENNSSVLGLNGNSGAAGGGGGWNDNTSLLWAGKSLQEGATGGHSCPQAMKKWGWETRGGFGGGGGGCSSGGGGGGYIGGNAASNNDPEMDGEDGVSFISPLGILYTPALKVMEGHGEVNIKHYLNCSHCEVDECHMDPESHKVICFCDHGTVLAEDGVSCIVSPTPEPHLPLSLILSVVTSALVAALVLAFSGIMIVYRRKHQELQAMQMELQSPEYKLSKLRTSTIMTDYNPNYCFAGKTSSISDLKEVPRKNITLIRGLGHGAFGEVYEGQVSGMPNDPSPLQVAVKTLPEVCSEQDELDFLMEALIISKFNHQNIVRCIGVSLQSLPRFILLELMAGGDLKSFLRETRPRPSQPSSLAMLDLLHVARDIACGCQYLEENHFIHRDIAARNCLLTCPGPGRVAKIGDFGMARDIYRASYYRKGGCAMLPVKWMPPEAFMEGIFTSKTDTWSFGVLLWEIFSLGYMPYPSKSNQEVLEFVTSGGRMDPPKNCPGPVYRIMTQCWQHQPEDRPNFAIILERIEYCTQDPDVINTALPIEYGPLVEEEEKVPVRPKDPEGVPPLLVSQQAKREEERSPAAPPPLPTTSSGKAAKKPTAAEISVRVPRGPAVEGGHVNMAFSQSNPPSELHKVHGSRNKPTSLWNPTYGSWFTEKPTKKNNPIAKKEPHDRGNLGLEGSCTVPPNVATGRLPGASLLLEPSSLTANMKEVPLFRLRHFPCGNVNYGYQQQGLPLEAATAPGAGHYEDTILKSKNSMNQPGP
# [10] = molecular target: ALK tyrosine kinase receptor (Homo sapiens) (UniProt Q9UM73); conditions: at 10 µM
# [11] = molecular target: T1, Activin receptor type-1B (Homo sapiens) (UniProt P36896); conditions: at 1 µM
# T1 sequence (whole entry): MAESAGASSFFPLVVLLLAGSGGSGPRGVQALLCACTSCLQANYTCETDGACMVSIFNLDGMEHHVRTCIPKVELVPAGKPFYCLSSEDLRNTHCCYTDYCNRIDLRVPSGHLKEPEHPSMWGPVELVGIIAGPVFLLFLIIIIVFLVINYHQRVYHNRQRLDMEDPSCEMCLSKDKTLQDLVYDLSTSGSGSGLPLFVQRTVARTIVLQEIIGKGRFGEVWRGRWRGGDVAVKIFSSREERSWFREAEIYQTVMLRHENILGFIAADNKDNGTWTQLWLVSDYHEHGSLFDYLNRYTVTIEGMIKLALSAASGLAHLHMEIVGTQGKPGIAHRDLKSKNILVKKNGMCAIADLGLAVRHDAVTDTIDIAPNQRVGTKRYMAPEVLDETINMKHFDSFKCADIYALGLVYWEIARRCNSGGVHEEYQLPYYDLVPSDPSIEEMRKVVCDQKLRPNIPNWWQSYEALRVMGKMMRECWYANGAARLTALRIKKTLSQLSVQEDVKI
# [12] = molecular target: T1, Activin receptor type-1B (Homo sapiens); conditions: at 10 µM
# [13] = molecular target: T2, AMP-activated protein kinase (AMPK) alpha-1/beta-1/gamma-1 (Homo sapiens) (UniProt P54619+Q9Y478+Q13131); conditions: at 1 µM
# [14] = molecular target: T2, AMP-activated protein kinase (AMPK) alpha-1/beta-1/gamma-1 (Homo sapiens); conditions: at 10 µM
# [15] = molecular target: T3, AMP-activated protein kinase, AMPK (Homo sapiens) (UniProt P54646+O43741+P54619+Q9UGJ0+Q9Y478+Q13131+Q9UGI9); conditions: at 1 µM
# [16] = molecular target: T3, AMP-activated protein kinase, AMPK (Homo sapiens); conditions: at 10 µM
# [17] = molecular target: T4, NUAK family SNF1-like kinase 1 (Homo sapiens) (UniProt O60285); conditions: at 1 µM
# T4 sequence (whole entry): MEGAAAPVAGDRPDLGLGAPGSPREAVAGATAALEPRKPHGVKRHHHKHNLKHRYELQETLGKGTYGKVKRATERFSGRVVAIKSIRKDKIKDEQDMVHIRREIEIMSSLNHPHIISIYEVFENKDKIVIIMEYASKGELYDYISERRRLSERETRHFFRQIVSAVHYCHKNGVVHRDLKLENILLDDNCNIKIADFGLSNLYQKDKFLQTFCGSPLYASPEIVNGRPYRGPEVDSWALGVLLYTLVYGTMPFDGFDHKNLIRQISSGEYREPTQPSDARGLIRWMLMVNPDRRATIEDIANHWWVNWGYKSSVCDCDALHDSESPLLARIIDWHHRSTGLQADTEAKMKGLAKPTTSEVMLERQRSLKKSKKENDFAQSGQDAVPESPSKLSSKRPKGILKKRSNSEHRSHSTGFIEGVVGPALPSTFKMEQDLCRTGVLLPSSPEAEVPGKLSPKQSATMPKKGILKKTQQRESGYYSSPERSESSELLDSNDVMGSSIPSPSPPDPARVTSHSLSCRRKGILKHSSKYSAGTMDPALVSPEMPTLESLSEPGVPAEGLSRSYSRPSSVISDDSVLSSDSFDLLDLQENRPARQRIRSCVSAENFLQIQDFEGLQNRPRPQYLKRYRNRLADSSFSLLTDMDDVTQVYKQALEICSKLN
# [18] = molecular target: T4, NUAK family SNF1-like kinase 1 (Homo sapiens); conditions: at 10 µM
# [19] = molecular target: T5, Mitogen-activated protein kinase kinase kinase 5 (Homo sapiens) (UniProt Q99683); conditions: at 1 µM
# T5 sequence (whole entry): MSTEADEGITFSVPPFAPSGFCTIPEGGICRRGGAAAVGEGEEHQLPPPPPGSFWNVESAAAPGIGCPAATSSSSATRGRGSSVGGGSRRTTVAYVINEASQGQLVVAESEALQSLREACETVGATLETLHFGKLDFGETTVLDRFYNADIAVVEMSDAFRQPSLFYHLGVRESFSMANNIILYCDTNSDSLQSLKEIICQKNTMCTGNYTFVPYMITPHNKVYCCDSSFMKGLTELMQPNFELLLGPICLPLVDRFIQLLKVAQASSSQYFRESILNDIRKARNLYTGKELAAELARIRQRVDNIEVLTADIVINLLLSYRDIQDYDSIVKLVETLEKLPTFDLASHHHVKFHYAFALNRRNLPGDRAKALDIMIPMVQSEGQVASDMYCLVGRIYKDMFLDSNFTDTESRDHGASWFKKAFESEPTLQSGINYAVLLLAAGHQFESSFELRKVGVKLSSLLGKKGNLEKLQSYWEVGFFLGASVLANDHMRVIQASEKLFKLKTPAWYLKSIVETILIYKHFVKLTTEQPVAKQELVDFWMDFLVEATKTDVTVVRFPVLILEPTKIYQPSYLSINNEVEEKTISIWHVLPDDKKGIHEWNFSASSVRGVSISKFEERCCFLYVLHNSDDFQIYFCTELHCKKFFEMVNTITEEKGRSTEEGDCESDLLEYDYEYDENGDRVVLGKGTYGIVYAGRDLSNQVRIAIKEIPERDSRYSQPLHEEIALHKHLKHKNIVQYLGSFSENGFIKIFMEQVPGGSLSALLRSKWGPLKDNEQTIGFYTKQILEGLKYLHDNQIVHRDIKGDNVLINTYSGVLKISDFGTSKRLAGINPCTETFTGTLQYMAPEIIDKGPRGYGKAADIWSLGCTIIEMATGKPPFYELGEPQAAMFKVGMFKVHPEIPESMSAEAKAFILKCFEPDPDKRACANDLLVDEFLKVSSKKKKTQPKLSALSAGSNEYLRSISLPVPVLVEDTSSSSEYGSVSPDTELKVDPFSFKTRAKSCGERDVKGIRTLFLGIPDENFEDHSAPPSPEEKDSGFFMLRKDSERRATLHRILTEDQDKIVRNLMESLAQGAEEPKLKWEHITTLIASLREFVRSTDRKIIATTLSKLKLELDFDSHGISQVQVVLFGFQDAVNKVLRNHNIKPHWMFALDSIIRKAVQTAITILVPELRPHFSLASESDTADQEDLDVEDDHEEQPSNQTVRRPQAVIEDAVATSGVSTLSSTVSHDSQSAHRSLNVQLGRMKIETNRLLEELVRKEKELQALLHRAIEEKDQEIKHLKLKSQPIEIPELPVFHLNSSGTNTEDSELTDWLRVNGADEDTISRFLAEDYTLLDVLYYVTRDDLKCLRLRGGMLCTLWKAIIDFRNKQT
# [20] = molecular target: Platelet-derived growth factor receptor alpha (Homo sapiens) (UniProt P16234); conditions: at 1 µM
# Sequence of Platelet-derived growth factor receptor alpha (Homo sapiens) (P16234 whole entry): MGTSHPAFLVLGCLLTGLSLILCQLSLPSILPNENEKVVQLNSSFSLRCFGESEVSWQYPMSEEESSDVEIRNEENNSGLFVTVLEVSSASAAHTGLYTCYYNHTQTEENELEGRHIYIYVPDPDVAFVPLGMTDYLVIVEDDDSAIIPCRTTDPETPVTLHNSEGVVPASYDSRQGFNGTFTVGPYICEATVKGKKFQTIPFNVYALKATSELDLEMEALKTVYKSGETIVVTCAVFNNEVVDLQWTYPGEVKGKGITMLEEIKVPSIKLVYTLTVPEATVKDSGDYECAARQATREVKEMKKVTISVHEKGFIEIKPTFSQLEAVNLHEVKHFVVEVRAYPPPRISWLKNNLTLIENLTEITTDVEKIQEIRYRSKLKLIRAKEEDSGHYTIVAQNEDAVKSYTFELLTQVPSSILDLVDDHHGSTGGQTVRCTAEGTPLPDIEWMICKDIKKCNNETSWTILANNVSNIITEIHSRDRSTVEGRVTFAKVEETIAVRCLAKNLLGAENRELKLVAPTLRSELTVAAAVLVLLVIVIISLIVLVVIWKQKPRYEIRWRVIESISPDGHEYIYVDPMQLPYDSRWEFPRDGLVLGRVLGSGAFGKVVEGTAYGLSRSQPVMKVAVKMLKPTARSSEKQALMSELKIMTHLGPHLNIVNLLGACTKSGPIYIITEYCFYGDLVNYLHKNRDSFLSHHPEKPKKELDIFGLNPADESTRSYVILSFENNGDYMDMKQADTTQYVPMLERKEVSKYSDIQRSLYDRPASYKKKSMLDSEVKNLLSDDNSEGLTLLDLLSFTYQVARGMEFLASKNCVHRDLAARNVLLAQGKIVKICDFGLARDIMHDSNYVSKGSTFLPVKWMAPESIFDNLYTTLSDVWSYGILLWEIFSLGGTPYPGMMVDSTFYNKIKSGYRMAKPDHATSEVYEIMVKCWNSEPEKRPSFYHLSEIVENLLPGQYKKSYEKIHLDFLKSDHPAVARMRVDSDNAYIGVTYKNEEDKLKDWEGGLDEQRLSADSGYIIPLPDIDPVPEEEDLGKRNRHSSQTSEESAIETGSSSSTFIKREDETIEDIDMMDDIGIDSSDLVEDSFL
# Sequence of Serine/threonine-protein kinase PAK 5 (Homo sapiens) (Q9P286 whole entry, looked up): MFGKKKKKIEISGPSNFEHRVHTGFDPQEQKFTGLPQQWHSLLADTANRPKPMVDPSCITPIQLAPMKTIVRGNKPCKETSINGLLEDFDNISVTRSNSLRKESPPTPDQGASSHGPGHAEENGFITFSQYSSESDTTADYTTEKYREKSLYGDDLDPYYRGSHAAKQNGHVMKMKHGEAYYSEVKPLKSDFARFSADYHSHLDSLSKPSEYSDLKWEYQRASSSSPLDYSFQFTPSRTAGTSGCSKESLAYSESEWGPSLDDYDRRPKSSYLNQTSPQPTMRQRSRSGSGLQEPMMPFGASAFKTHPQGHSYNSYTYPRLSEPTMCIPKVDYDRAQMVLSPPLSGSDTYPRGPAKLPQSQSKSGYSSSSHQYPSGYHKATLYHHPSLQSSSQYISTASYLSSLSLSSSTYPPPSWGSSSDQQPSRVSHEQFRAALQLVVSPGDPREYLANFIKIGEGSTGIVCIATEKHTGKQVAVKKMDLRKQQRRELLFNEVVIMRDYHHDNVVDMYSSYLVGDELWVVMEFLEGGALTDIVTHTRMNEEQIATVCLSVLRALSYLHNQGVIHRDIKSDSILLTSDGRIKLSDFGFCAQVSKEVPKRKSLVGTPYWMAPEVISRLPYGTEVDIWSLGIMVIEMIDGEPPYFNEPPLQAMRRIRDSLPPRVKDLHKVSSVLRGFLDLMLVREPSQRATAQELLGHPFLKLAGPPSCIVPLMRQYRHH
structure (smiles),measurement,setting,value
CC[n+]1c(/C=C/N(C)c2ccccc2)n(-c2ccccc2)c2ccc(-c3nc4ccccc4s3)cc21,residual activity,[1],80%
COC(=O)[C@@]1(O)C[C@H]2O[C@]1(C)n1c3ccccc3c3c4c(c5c6ccccc6n2c5c31)C(=O)NC4,residual activity,[2],6%
same,residual activity,[3],1%
same,residual activity,[4],0%
same,residual activity,[5],-1%
same,residual activity,[1],14%
same,residual activity,[6],4%
same,residual activity,[7],0%
same,residual activity,[8],0%
same,residual activity,[9],10%
same,residual activity,[10],1%
same,residual activity,[11],24%
same,residual activity,[12],0%
same,residual activity,[13],-1%
same,residual activity,[14],0%
same,residual activity,[15],-5%
same,residual activity,[16],1%
same,residual activity,[17],1%
same,residual activity,[18],1%
same,residual activity,[19],0%
same,residual activity,[20],32%
CC(C)(C)n1nc(Cc2cccc3ccccc23)c2c(N)ncnc21,residual activity,[1],116%
Nc1ncnc2c1c(-c1ccc(Oc3ccccc3)cc1)cn2C1CCCC1,residual activity,[1],108%
COc1cc(OC)c(/C=C2\C(=O)Nc3ccccc32)c(OC)c1,residual activity,[2],96%
same,residual activity,[3],93%
same,residual activity,[5],93%
same,residual activity,[1],92%
same,residual activity,[7],71%
same,residual activity,[8],56%
same,residual activity,[9],89%
same,residual activity,[10],75%
same,residual activity,[13],104%
same,residual activity,[14],82%
same,residual activity,[16],95%
same,residual activity,[17],102%
same,residual activity,[18],84%
same,residual activity,[19],91%
same,residual activity,[20],82%
c1ccc(-c2cnc(Nc3ccc(OCCN4CCCC4)cc3)s2)cc1,residual activity,[1],81%
CCC(=O)Nc1ccc2ncnc(Nc3cccc(Br)c3)c2c1,residual activity,[1],85%
O=C1c2ccccc2-[n+]2ccc3c([nH]c4ccccc43)c21,residual activity,[1],147%
NC(=O)c1ccc2[nH]c(-c3ccc(Oc4ccc(Cl)cc4)cc3)nc2c1,residual activity,[1],134%
O=S(=O)(NCCNC/C=C/c1ccc(Br)cc1)c1cccc2cnccc12,residual activity,[1],141%
Oc1n[nH]c2nnc(-c3c(-c4ccccc4)nn4ccccc34)cc12,residual activity,[1],100%
COc1ccc(OC)c2c(=S)c3ccccc3[nH]c12,residual activity,[1],108%
O=C1c2ccccc2-c2nc3nnnn3nc21,residual activity,[2],80%
same,residual activity,[3],74%
same,residual activity,[4],112%
same,residual activity,[5],112%
same,residual activity,[7],109%
same,residual activity,[8],80%
same,residual activity,[15],122%
same,residual activity,[16],75%
same,residual activity,[19],107%
same,residual activity,[20],128%
COc1ccc2c(c[n+](C)c3c4cc5c(cc4ccc23)OCO5)c1OC,residual activity,[3],87%
same,residual activity,[4],99%
same,residual activity,[5],61%
same,residual activity,[1],70%
same,residual activity,[6],61%
same,residual activity,[7],84%
same,residual activity,[8],68%
same,residual activity,[10],65%
same,residual activity,[11],132%
same,residual activity,[12],94%
same,residual activity,[13],96%
same,residual activity,[14],66%
same,residual activity,[15],89%
same,residual activity,[16],60%
O=C1Nc2ccc3ncsc3c2/C1=C/c1c[nH]cn1,residual activity,[2],70%
same,residual activity,[3],34%
same,residual activity,[4],83%
same,residual activity,[5],36%
same,residual activity,[1],46%
same,residual activity,[6],2%
same,residual activity,[7],64%
same,residual activity,[8],17%
same,residual activity,[9],72%
same,residual activity,[10],57%
same,residual activity,[11],85%
same,residual activity,[12],13%
same,residual activity,[13],10%
same,residual activity,[14],2%
same,residual activity,[15],3%
same,residual activity,[16],3%
same,residual activity,[17],6%
same,residual activity,[18],5%
same,residual activity,[19],26%
same,residual activity,[20],68%
